Whole data set: some 81,000 sequences, median “one-hybrid fitness for binding NBS DNA” near -0.1, cut for the highest 2% near 0.36. This excerpt belongs to a sample that is enriched for the highest values.
B1: Caulobacter ParB omega fusion; a variant is named by its letters at X, in order, B8GW30 (parent)
chain: MESVVVGEPGMSEGRRGLGRGLSALLGEVDAAPAQAPGEQLGGSREAPIEILQRNPDQPRRTFREEDLEDLSNSIREKGVLQPILVRPSPDTAGEYQIVAGERAWRAAQRAGLKTVPIMVRELDDLAVLEIGIIENVQRADLNVLEEALSYKVLMEKFERTQENIAQTIGKSXSHVANXMRLLXLPDEVQSYLVSGELTAXHARAIAAAADPVALAKQIIEGGLSVRETEALARKAPNLSAGKSKGGRPPRVKDTDTQALESDLSSVLGLDVSIDHRGSTGTLTITYATLEQLDDLCNRLTRGI

Variants of: B1
Experiment: one-hybrid fitness for binding NBS DNA (the Noc-binding site; scaled: cognate 1, non-cognate 0); higher = stronger binding
Details: with NBS DNA site
In short: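 The reporter was HIS3, with the binding site 19 bp from the promoter, in E. coli USO used for bacterial one-hybrid selection of Caulobacter ParB libraries with four specificity codons randomised. Growth was on M9 lacking histidine, with 0.1 mM IPTG and 5 mM 3-AT, for 48 hours at 37°C. Illumina sequencing covered plasmids before and after selection; three replicate libraries were pooled and variants with under 10 reads dropped. A fitness score is the log change in variant-to-wild-type read ratio, rescaled to the cognate and non-cognate references.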

Variant	one-hybrid fitness for binding NBS DNA
RYMW	≤ 0.2
MSPG	≤ 0.2
AAPF	≤ 0.2
KVSV	≤ 0.2
SDKS	≤ 0.2
WSYG	≤ 0.2
SPGT	≤ 0.2
PNYD	≤ 0.2
KQNC	≤ 0.2
VKNL	≤ 0.2
FTGV	≤ 0.2
QSPF	≤ 0.2
TTVG	≤ 0.2
GWPD	≤ 0.2
RMAR	0.46
RMLN	≤ 0.2
RMHF	≤ 0.2
RMLS	0.309
RMAD	≤ 0.2
RMGN	≤ 0.2
RMGR	0.479
RMHM	≤ 0.2
RMFR	0.348
RMGH	≤ 0.2
RMLR	0.431

Variant	one-hybrid fitness for binding NBS DNA
RMHR	0.503
LIKT	≤ 0.2
VQSV	≤ 0.2
DCSG	≤ 0.2
TPHH	≤ 0.2
LLVG	≤ 0.2
TAIG	≤ 0.2
HVIC	≤ 0.2
VVRW	≤ 0.2
RMCH	≤ 0.2
RMCN	≤ 0.2
RMCR	0.433
RMNN	≤ 0.2
RMDR	≤ 0.2
RMNR	0.545
NAAS	≤ 0.2
FAFL	0.451
FAFR	0.364
FAAL	≤ 0.2
FARL	≤ 0.2
FAYR	≤ 0.2
FAAR	≤ 0.2
MKNR	≤ 0.2
NTMM	≤ 0.2
VTYY	≤ 0.2

Variant	one-hybrid fitness for binding NBS DNA
HWST	≤ 0.2
WHPR	≤ 0.2
RKLH	0.227
RCLR	0.416
RKLN	≤ 0.2
RPLR	≤ 0.2
RSLR	0.339
RKLR	0.525
VCVG	≤ 0.2
QFIL	≤ 0.2
QQAQ	≤ 0.2
QQKQ	0.493
QQYQ	≤ 0.2
QQLQ	≤ 0.2
QQVF	≤ 0.2
QQSQ	≤ 0.2
QQRQ	0.421
QQVQ	0.395
FDNG	≤ 0.2
NNAW	≤ 0.2
YMTS	≤ 0.2
GPQR	≤ 0.2
YAEG	≤ 0.2
QGWN	≤ 0.2
VMDS	≤ 0.2

Variant	one-hybrid fitness for binding NBS DNA
LDDR	≤ 0.2
SESE	≤ 0.2
DLGS	≤ 0.2
RERT	≤ 0.2
RIRT	0.615
RART	0.621
RFDT	≤ 0.2
RIYT	0.34
RFRT	0.456
RCRT	0.706
RAWT	0.236
RFYT	≤ 0.2
RAYT	0.353
RPRT	≤ 0.2
RIPT	≤ 0.2
PNYV	≤ 0.2
RQPS	≤ 0.2
SQNC	≤ 0.2
HISC	≤ 0.2
LSFT	≤ 0.2
TGSY	≤ 0.2
KYSS	≤ 0.2
CQDS	≤ 0.2
RPYT	≤ 0.2
RCYT	0.517

Variant	one-hybrid fitness for binding NBS DNA
RCDT	0.266
RSIT	≤ 0.2
RSRT	0.602
RSYT	0.322
CPVW	≤ 0.2
KHGP	≤ 0.2
QYFN	≤ 0.2
QYAH	≤ 0.2
QYAR	0.517
QYFS	≤ 0.2
QYAN	≤ 0.2
QYFR	0.366
INHG	≤ 0.2
YKQS	≤ 0.2
TADE	≤ 0.2
RRLP	≤ 0.2
RCLS	0.396
RRLS	0.606
RPLS	≤ 0.2
RSLS	0.303
RRLD	≤ 0.2
RRLN	0.23
RCLH	≤ 0.2
RRLH	0.365
GLNS	≤ 0.2

Variant	one-hybrid fitness for binding NBS DNA
KRSF	≤ 0.2
ASNS	≤ 0.2
DKMS	≤ 0.2
HKVM	≤ 0.2
VYHT	≤ 0.2
KGST	≤ 0.2
WSCT	≤ 0.2
QKFR	0.435
QKAK	≤ 0.2
QKAH	≤ 0.2
QKAR	0.606
QKFH	≤ 0.2
QKFP	≤ 0.2
GQKR	0.201
SYQK	≤ 0.2
QHNP	≤ 0.2
QIDR	0.234
QPDR	≤ 0.2
QSNR	0.62
QHNR	0.618
QSNP	≤ 0.2
QINN	≤ 0.2
QCDR	0.402
QHDR	0.336
QINR	0.479

Variant	one-hybrid fitness for binding NBS DNA
QSDR	0.317
QDDR	≤ 0.2
PRGP	≤ 0.2
QLND	≤ 0.2
QANN	≤ 0.2
QPNR	0.236
QLNR	0.551
QCNR	0.751
QFNR	0.268
QANR	0.583
QADR	0.314
QLDR	0.295
NTLI	≤ 0.2
VIMF	≤ 0.2
LAGN	≤ 0.2
EMRR	0.21
ADQR	≤ 0.2
FNIT	≤ 0.2
RPMM	≤ 0.2
GCIC	≤ 0.2
QTNG	0.286
QTDP	≤ 0.2
NTRR	0.235
DTRR	0.303
QTDR	0.483

Variant	one-hybrid fitness for binding NBS DNA
QTYR	0.691
QTNR	0.936
QTNK	0.304
QTRR	1.15
PSTM	≤ 0.2
IDSK	≤ 0.2
HNGW	≤ 0.2
VPAW	≤ 0.2
YCQT	≤ 0.2
TPGL	≤ 0.2
LPPV	≤ 0.2
HSKL	≤ 0.2
CCKT	≤ 0.2
IRKD	≤ 0.2
IRKT	0.471
ISKT	≤ 0.2
CRKT	0.365
IRNT	0.451
IRDT	≤ 0.2
ICKS	≤ 0.2
IRKS	0.37
CRVT	≤ 0.2
ISNT	≤ 0.2
IRVT	≤ 0.2

Source: a collection of fitness landscapes (doi:10.1016/j.celrep.2020.107928)
